Experimental findings from PubChem BioAssay are described below.

The nature of test [1]: rapamycin-like changes in RPL19A-GFP expression – cell-based, S. cerevisiae, multiplex flow cytometry, primary screen (AID 1862; in the data active = percent of DMSO control GFP below about 86%;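 note: lower values mimic rapamycin by blocking the RPL19A rise seen in DMSO cells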). The settings on record: S. cerevisiae RPL19A-GFP strain, flow cytometry fluorescence, 3 h; at 10 µM; stronger effect = lower value. In general terms: Flow cytometry measures light scatter and fluorescence of single cells or particles in a stream.
Test [2] can be described thus: TOR pathway GLN3 branch reporter MEP2-GFP changes – S. cerevisiae, multiplex flow cytometry, primary screen (AID 1867).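 Note: median GFP channel fluorescence of barcode-gated MEP2-GFP cells measured by flow cytometry.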 The conditions noted are these: S. cerevisiae MEP2-GFP strain, 3 h, at 10 µM, stronger effect = higher value, 100% means same as DMSO wells.
The nature of test [3]: TOR pathway RTG branch CIT2 reporter changes – S. cerevisiae, GFP fusion, multiplex flow cytometry, primary screen (AID 1870;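 active = percent response above a set limit, the screen-wide mean plus 3 SD, cut at about 130% in these data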;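 note: barcoded CIT2-GFP strain pooled with four other GFP strains with rapamycin as positive control; median GFP fluorescence per well over plate mean of DMSO wells so 100% = DMSO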). The conditions noted are these: S. cerevisiae CIT2-GFP expression, 3 h, at 10 µM, stronger effect = higher value.
Test [4] is described as follows: TOR pathway LAP4-GFP level changes – S. cerevisiae, multiplex flow cytometry, primary screen (AID 1873;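 active = GFP signal, as percent of the solvent control, above the screen mean plus 3 SD, about 149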). The conditions noted are these: S. cerevisiae LAP4-GFP expression, 3 h, at 10 µM, stronger effect = higher value.
The nature of test [5]: reduced mouse 2C T cell binding to pMHC/ICAM-1 vesicles – MLPCN validation set, flow cytometry, LFA-1/ICAM-1 modulator project, pilot screen (AID 2523;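 active = response below a set limit, under 55% cells CD8-positive and vesicle-bound, and CD8 cells' 90th-percentile brightness under 279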;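 for vesicle binding response: mean PE anti-B7-1 fluorescence of CD8+ cells relative to row control; 100% = QL9-loaded vesicles with DMSO vehicle in the same plate row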). The settings on record: 2C mouse CD8+ T cells, at 7 µM, stronger effect = lower value; double positive events: measured here: CD8+/vesicle+ event percentage.
Test [6] has as its target Integrin beta-1 (Homo sapiens) + Integrin alpha-4 (Homo sapiens) (UniProt P13612+P05556). As to the kind of experiment: alpha4beta1 integrin LIBS antibody binding reduction – U937 cells, HUTS-21 mAb, flow cytometry, validation set, VLA-4 allosteric modulator project, pilot screen (AID 2674;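 active = inhibition above 50%, about 3 SD of the validation set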;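 note: antibody binding induced by the VLA-4 ligand LDV present at three times its Kd; 0% = LDV ligand with antibody and no compound and 100% = antibody without LDV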). The conditions noted are these: HUTS-21 LIBS mAb binding, at 6.7 µM, stronger effect = higher value, binding induced by LDV ligand.

The nature of test [7]: calorie-restriction mimetic ROS inhibitors, yeast – validation compound set, pilot screen (AID 2706;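 active = superoxide response below 65% of plate, a cut near 3 SD across the whole screen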;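 note: yeast exposed to compound for one week at 30 degrees C before staining; 100% = mean of all compound wells on the same plate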). The conditions noted are these: S. cerevisiae aging, superoxide DHE fluorescence; at 10 µM, stronger effect = lower value.
For test [8], the target named is Beta-adrenergic receptor kinase 1 (Homo sapiens) (UniProt P25098). Briefly: GRK2 binders displacing RNA aptamer, biochemical, validation, human GRK2, bead flow cytometry (AID 488806;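 active = aptamer binding inhibition above 30%, about 3 SD of noise from non-fluorescent compounds; inactive = inhibition at or below 30%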). The settings on record: bead-bound GRK2, FAM-aptamer displacement, at 10 µM, stronger effect = higher value.
The target of test [9] is Beta-2 adrenergic receptor (Homo sapiens) (UniProt P07550). As to the kind of experiment: agonist-induced loss of surface beta2AR – cell-based, FAP fluorogen, flow cytometry, validation set, pilot screen (AID 504459;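 active = percent response above 42, roughly 3 SD of non-fluorescent test compounds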;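 note: agonist-driven loss of surface beta2AR via internalization measured by FAP dye flow cytometry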). The conditions noted are these: Am2.2-beta2AR cells, at 10 µM, stronger effect = higher value.
The target of test [10] is AP-2 complex subunit beta (Homo sapiens) (UniProt P63010). As to the kind of experiment: beta-arrestin/AP2 interaction blockers – biochemical, validation set, GST-AP2 beads, flow cytometry, pilot screen (AID 504541;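 active = inhibition above 54%, about 3 SD of non-fluorescent compounds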;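 note: AP2 carries R879A mutation and is captured from E. coli lysate; bead-bound FITC arrestin peptide fluorescence measuring arrestin peptide binding to AP2; 0% = DMSO wells and 100% = excess unlabeled arrestin peptide control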). The conditions noted are these: FITC arrestin peptide, at 10 µM, stronger effect = higher value, AP2 beta2 appendage fragment, R879A mutant.
Test [11] in a line: cytosolic pH regulators acting via V-ATPase – S. cerevisiae, pHLuorin, HTS validation (AID 504600; in the data active = response above about 15%;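 note: plate controls were DMSO for no effect and reference compound for full effect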). The settings on record: V-ATPase proton transport, at 10 µM, stronger effect = higher value.
Test [12] has as its system anti-desmoglein-3 scFv antibody binding to human DSG3. As to the kind of experiment: blockers of pathogenic pemphigus antibody–desmoglein-3 binding – biochemical, validation compound set, bead-based, flow cytometry, pilot screen (AID 588368;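 active = binding below the plate cutoff, the plate median minus 3 SD, with a reading above zero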;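 note: signal is the median channel fluorescence of bead-bound GFP antibody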). The conditions noted are these: Protein G beads, DSG3-Fc, scFv-GFP binding, at 10 µM, stronger effect = lower value.
The nature of test [13]: Nile Red efflux blockade in pump-expressing yeast – validation compound set, multiplex, phenotypic, pilot screen (AID 588506;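 active = efflux inhibition above 0.42, the validation set average plus 4 SD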;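 note: Nile Red retained in cells so higher fluorescence means more efflux inhibition; 0 = negative control wells and 1 = enniatin B 25 µM full block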). The settings on record: S. cerevisiae pump-expressing triplex, Nile Red efflux flow cytometry; at 10 µM; stronger effect = higher value; the pumps come from Candida albicans.
The target of test [14] is ATP-binding cassette sub-family B member 6 (Homo sapiens) (UniProt Q9NP58). Briefly: blockers of ABCB6-driven porphyrin uptake – K562-ABCB6 cells, flow cytometry, validation set, pilot screen (AID 588550;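 active = inhibition above the screen-wide mean plus 3 SD, about 51%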;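 note: 0% = DMSO wells and 100% = benzethonium chloride 70 µM positive control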). The settings on record: K562-ABCB6 porphyrin accumulation, 1 h, at 10 µM, stronger effect = higher value.
A short description of test [15]: AML differentiation inducers, ER-HoxA9 marrow cells – cell-based, GFP/MAC1 double positive, flow cytometry, validation set, primary screen (AID 588685;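 active = differentiation response of at least 50%, scaled between solvent and reference control, from cells with both markers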;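 note: compound exposure lasts four days before antibody staining and flow analysis; 0% = DMSO wells and 100% = 5 µM fulvestrant positive control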). The conditions noted are these: stronger effect = higher value, normalized: vehicle 0, fulvestrant 100.
Test [16] can be described thus: yeast AGP1-GFP level changes, GLN3 branch – cell-based, multiplex flow cytometry, S. cerevisiae, primary screen (AID 1887;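 active = GFP signal above the screen-wide mean plus 3 SD, that is over about 124.5% of the solvent control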;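 note: AGP1-GFP fusion strain of S. cerevisiae within a five-strain barcoded multiplex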). The conditions noted are these: 3 h, at 10 µM, stronger effect = higher value.

Results filed as inconclusive are left out. The source made the active and inactive calls.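 Rule for the calls, unless noted: active = GFP response, as percent of the DMSO control, above the screen-wide mean plus 3 SD, about 139; inconclusive = no response measured because the compound's own fluorescence interfered; inactive = the rest.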

Sequence of Beta-adrenergic receptor kinase 1 (Homo sapiens) (P25098 whole entry, looked up): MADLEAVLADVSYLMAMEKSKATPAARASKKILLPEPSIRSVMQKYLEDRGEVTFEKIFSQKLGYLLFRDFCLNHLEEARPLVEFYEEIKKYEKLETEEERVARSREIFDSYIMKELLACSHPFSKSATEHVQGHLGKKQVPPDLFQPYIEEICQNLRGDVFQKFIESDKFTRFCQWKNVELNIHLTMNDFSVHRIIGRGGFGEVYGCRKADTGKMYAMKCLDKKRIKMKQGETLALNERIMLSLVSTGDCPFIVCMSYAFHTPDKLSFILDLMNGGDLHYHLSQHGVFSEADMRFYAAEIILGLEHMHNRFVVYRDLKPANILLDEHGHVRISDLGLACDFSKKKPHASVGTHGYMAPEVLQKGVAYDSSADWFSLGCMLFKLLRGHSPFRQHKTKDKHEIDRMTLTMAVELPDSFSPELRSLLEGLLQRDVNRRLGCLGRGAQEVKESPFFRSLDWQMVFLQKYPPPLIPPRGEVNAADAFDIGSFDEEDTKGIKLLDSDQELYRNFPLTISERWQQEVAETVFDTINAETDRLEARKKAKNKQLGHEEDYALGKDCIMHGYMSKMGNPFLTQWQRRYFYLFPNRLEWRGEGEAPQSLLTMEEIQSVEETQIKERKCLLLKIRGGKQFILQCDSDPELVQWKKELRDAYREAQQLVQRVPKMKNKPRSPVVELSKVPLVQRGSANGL
Sequence of Beta-2 adrenergic receptor (Homo sapiens) (P07550 whole entry, looked up): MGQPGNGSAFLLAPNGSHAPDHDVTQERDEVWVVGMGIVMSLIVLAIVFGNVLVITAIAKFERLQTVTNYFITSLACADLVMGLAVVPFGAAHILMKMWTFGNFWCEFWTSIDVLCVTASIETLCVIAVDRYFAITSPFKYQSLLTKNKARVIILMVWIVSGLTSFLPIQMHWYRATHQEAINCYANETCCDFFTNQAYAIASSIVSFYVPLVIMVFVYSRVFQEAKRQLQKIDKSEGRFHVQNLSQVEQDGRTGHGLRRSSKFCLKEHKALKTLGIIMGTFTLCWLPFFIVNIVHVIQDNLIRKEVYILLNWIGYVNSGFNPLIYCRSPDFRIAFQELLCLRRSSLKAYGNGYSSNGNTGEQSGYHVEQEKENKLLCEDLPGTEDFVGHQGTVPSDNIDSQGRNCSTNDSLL
Sequence of AP-2 complex subunit beta (Homo sapiens) (P63010 whole entry, looked up, the tested form may be a part, one chain of several): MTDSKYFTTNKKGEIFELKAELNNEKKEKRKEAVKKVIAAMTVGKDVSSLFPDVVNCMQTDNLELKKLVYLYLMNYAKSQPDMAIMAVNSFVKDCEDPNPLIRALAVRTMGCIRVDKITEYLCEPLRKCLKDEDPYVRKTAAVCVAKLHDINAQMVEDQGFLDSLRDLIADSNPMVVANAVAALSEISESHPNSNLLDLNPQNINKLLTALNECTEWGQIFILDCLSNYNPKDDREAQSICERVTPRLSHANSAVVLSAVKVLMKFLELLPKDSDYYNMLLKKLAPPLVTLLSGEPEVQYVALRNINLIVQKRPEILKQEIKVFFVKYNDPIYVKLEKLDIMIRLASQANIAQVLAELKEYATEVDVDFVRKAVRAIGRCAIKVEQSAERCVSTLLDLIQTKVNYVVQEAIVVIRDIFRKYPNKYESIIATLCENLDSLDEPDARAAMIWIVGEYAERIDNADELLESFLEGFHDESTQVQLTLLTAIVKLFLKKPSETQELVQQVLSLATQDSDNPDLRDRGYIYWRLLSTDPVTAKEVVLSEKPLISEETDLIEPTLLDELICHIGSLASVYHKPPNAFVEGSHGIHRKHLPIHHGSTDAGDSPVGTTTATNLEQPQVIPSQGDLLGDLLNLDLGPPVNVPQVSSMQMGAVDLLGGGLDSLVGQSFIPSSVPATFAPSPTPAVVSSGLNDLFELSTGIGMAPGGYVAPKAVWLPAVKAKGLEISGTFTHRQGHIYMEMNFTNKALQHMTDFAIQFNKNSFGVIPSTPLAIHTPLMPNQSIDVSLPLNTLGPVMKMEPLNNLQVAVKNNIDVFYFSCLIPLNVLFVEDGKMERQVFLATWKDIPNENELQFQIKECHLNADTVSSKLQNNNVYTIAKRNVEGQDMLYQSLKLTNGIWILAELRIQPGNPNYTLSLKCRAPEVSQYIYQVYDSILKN
Sequence of Integrin beta-1 (Homo sapiens) + Integrin alpha-4 (Homo sapiens) (P05556 whole entry, looked up): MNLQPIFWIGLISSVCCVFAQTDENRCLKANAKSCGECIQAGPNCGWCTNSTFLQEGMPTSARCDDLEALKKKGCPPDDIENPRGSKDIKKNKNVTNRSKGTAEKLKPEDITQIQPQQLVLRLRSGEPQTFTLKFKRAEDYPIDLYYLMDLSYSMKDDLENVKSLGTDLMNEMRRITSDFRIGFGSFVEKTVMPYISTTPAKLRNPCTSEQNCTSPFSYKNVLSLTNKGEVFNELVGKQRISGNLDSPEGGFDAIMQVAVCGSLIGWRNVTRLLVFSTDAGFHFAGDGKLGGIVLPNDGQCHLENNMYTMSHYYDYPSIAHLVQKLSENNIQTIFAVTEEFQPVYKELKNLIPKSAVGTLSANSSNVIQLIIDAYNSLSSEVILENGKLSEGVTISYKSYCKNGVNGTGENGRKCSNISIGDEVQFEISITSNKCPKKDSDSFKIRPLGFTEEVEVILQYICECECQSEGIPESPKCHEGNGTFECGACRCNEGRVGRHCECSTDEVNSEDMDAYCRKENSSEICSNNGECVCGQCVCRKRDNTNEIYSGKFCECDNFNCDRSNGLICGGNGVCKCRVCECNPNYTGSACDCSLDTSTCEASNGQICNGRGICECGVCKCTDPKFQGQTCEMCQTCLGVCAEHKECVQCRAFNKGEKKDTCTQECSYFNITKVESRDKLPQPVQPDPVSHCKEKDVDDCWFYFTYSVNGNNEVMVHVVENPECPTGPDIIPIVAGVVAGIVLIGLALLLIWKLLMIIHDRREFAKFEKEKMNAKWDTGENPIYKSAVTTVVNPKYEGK
Sequence of Integrin beta-1 (Homo sapiens) + Integrin alpha-4 (Homo sapiens) (P13612 whole entry, looked up): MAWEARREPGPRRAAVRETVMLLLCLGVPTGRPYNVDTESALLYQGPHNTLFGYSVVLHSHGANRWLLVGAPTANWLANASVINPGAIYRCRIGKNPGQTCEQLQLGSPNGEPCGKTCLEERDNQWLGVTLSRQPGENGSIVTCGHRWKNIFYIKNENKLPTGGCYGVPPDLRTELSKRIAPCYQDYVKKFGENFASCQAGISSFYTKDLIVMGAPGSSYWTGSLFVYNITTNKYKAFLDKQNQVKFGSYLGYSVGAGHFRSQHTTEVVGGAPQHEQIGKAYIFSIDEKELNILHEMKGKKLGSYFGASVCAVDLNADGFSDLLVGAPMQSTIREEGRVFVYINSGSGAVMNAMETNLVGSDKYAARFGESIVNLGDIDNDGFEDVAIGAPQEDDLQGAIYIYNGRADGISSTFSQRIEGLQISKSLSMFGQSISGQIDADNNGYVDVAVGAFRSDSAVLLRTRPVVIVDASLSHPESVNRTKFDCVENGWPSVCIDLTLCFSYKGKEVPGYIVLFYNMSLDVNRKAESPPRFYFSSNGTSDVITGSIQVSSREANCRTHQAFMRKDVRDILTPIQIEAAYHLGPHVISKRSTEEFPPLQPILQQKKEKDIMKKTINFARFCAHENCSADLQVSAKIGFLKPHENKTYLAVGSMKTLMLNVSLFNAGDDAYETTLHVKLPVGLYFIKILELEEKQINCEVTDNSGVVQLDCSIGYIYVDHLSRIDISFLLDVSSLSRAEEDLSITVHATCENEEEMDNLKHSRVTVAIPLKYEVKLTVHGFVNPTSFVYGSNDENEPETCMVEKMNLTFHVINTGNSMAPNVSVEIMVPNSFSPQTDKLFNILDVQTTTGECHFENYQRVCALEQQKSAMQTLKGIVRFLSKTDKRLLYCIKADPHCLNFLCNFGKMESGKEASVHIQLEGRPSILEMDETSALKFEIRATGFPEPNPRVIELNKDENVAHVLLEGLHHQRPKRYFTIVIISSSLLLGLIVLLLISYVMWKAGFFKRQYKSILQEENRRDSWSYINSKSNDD
Sequence of ATP-binding cassette sub-family B member 6 (Homo sapiens) (Q9NP58 whole entry, looked up): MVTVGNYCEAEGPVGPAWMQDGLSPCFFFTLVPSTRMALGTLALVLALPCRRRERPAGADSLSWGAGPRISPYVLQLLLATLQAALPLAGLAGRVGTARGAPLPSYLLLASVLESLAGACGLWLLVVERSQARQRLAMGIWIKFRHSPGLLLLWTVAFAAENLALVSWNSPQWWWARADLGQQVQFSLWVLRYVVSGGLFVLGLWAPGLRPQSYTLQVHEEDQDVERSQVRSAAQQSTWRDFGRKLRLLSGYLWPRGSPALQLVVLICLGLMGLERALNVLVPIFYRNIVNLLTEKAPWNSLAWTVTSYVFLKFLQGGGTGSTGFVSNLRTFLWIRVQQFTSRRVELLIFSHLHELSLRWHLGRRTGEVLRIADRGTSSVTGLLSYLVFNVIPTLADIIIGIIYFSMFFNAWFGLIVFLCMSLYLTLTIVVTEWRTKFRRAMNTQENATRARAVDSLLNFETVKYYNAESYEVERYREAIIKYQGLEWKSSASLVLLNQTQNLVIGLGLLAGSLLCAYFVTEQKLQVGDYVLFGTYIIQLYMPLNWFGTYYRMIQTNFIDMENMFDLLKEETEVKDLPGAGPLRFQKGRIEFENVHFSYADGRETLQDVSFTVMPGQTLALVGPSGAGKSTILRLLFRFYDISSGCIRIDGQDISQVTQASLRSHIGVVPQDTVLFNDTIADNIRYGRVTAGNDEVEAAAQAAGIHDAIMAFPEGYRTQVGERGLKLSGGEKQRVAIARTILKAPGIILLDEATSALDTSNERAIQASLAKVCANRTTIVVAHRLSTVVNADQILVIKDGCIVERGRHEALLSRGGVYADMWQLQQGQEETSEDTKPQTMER

Take `O=C1NC2(Nc3ccccc31)C(=O)Nc1ccc(Br)cc12` (stereo not given): in test [1], the percent of DMSO control GFP is 91.7% (inactive). The GFP response vs DMSO is 127% (inactive) in test [2] and 85.8% (inactive) in test [4]. In test [3], the percent response of DMSO control is 102% (inactive). The double positive events in test [5] was found to be 72%. Also, the vesicle binding response in test [5] was 220% (inactive). In addition, the inhibition in test [6] was -3.24% (inactive); in [10], 1.97% (inactive); in test [14], 9% (inactive). Besides, the superoxide response (% of plate) in test [7] was 102% (inactive). Besides, the aptamer binding inhibition in [8] is 2% (inactive). Besides, the response in [9] is -4.23% (inactive); in test [11], 1.05% (inactive). Also, the binding (% of control) in [12] is 98.7% (inactive). Further, the efflux inhibition (fraction of control) in [13] is -0.13 (inactive). The differentiation response in [15] is 0% (inactive).
With `CN(C)CCOc1ccc(Cl)cc1C(C)(C)C`, the percent of DMSO control GFP in test [1] is 103% (inactive). For the same molecule, the results for the GFP response vs DMSO in [2] and in test [4] were 98.5% (inactive) and 122% (inactive), respectively. In test [3], the percent response of DMSO control was 105% (inactive). Also, the GFP response, % of DMSO in [16] was 109% (inactive). Besides, the double positive events in test [5] came to 40.5%. Moreover, the inhibition was 7.76% (inactive) in test [6], -1.49% (inactive) in [10] and 5% (inactive) in [14]. In addition, the superoxide response (% of plate) in test [7] is 105% (inactive). The aptamer binding inhibition in test [8] is -1% (inactive). In addition, the response in test [9] was -20.4% (inactive); in [11], -1.18% (inactive). Further, in test [12], the binding (% of control) was 99.5% (inactive). Also, the efflux inhibition (fraction of control) in test [13] was 0.05 (inactive). In addition, the differentiation response in [15] is -16.8% (inactive).
Regarding `Cc1cc(C(C)(C)C)cc(C)c1CC1=NCCN1`, in test [1], the percent of DMSO control GFP was 93.7% (inactive). For the same molecule, the figures for the GFP response vs DMSO in [2] and in test [4] were 133% (inactive) and 77.6% (inactive), respectively. Moreover, the percent response of DMSO control in [3] is 96.6% (inactive). Further, in test [5], the double positive events worked out at 62.8%. For the same molecule, the vesicle binding response in [5] is 214% (inactive). Further, the results for the inhibition in [6], in test [10] and in test [14] were 18.1% (inactive), 5.97% (inactive) and 10% (inactive), respectively. In addition, the superoxide response (% of plate) in test [7] was 104% (inactive). Further, the aptamer binding inhibition in test [8] was 1% (inactive). Also, the response in [9] was -5.36% (inactive); in test [11] it was -7.49% (inactive). Also, in [12], the binding (% of control) is 98.5% (inactive). Further, the efflux inhibition (fraction of control) in [13] was 0.12 (inactive). Further, the differentiation response in test [15] was 2.46% (inactive).
With `Cc1cccc(N(C)C(=S)Oc2ccc3ccccc3c2)c1`, the percent of DMSO control GFP in test [1] is 94.4% (inactive). Also, the GFP response vs DMSO in [2] was 114% (inactive); in test [4], 78.7% (inactive). The percent response of DMSO control in test [3] was 95.2% (inactive). In addition, the GFP response, % of DMSO in [16] was 97.5% (inactive). This molecule yielded a double positive events in test [5] of 86.4%. Besides, the inhibition in [6] was -8.09% (inactive); in test [10], -3.34% (inactive); in [14] it was 8% (inactive). The superoxide response (% of plate) in test [7] was 87.4% (inactive). Further, in [8], the aptamer binding inhibition was 0% (inactive). Further, the response in [9] was 11.2% (inactive); in test [11] it was 4.82% (inactive). Also, in test [12], the binding (% of control) was 106% (inactive). Moreover, the efflux inhibition (fraction of control) in test [13] was -0.38 (inactive). Further, the differentiation response in test [15] is -1.64% (inactive).
On to `Cc1c(OC(=O)CNC(=O)OC(C)(C)C)ccc2c3c(c(=O)oc12)CCC3`, for which the percent of DMSO control GFP in test [1] was 93.3% (inactive). Further, the GFP response vs DMSO was 123% (inactive) in [2] and 80.3% (inactive) in [4]. Also, the percent response of DMSO control in [3] was 90% (inactive). Further, the double positive events in test [5] was 60.3%. The vesicle binding response in [5] is 210% (inactive). Further, the inhibition was 9.37% (inactive) in [6], 4.15% (inactive) in test [10] and 1% (inactive) in test [14]. Further, in test [7], the superoxide response (% of plate) was 101% (inactive). For the same molecule, in test [8], the aptamer binding inhibition was -1% (inactive). Besides, the response in test [9] is -1.96% (inactive); in test [11] it was 0.35% (inactive). Moreover, the binding (% of control) in test [12] is 107% (inactive). Further, the efflux inhibition (fraction of control) in test [13] is 0.01 (inactive). In addition, the differentiation response in test [15] is 0% (inactive).

A word on the inhibition: it is the drop in the measured response relative to a control, in per cent.
